Compounds without any hit were thinned out: in the full panel of roughly 83,000, 20% have a hit.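 For each line, cells grew in 96-well plates with the test compound present at a single concentration for 48 hours.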 The source made the active and inactive calls.

This test deals with SNB-75 CNS. Briefly: NCI-60 one-dose screen, 48 h (100 = growth as untreated, 0 = no growth, -100 = all killed). The note with it: 10 µM. On the procedure: Growth inhibition of the SNB-75 human tumor cell line is measured as a screen for anti-cancer activity. Cells are grown in 96 well plates and exposed to the test compound for 48 hours. Compounds are tested at a single concentration, which is 10^-5 M for most compounds. The reported endpoint is percent growth (GI% or GIPRCNT), where numbers from 0 - 100% represent growth inhibition, and numbers from -100% - 0 represent cell death. For example, a value of 40 represents 60% growth inhibition. A value of 0 means no net growth occurred over the course of the experiment. A value of -40 indicates 40% of cells at the beginning of the experiment died by the end of the experiment. A value of -100 means all cells are dead at the end of the experiment.
NCI-60 Human Tumor Cell Lines Screen was performed using the standard one-dose NCI protocol, which is described in more detail at https://dtp.cancer.gov/discovery_development/nci-60/default.htm.
Compounds with GIPRCNT values below 10 were considered active. Activity score was based on GIPRCNT using the following formula: […]
Score is 0 for GIPRCNT values of 100 or above, 50 for GIPRCNT values of 0, and 100 for GIPRCNT values of -100.
As for `O=C1Nc2ccc3c(c2/C1=C\c1cc2c(cc1Br)OCO2)OCO3`, the growth is -37.7% (active).
With `COc1ccc(C(=O)n2nc(/C=C/c3ccc(O)c(OC)c3)cc2/C=C/c2ccc(O)c(OC)c2)cc1` the figure was -16% (active); with `O=C(c1ccccc1)C1OC1c1ccc([N+](=O)[O-])cc1` (stereo not given), 70% (inactive).
As for `NC(=N\N=C/c1ccc(O)cc1)/C(N)=N\N=C/c1ccc(O)cc1`, the figure is 94.4% (inactive).
With `C=C(C)[C@@H]1C[C@@H]2Cc3cc(F)ccc3N1O2` the figure was 95.9% (inactive).
On to `COc1ccc(NC(=O)CSc2nc(-c3ccc(OC)c(OC)c3)cc(-c3cc(OC)c(OC)c(OC)c3)n2)cc1`, for which the growth was 76% (inactive).
As for `O=C(/C=C\c1cccc([N+](=O)[O-])c1)/C=C/c1cccc([N+](=O)[O-])c1`, the figure is 94.3% (inactive); as for `Nc1nc(-c2ccccc2)c(CCCOc2ccc(NC(=O)CBr)cc2)c(=O)[nH]1`, 94.3% (inactive).
For `C=C[C@@H]1C[C@@H]2Cc3cc(F)ccc3N1O2`, the growth is 99.7% (inactive).
As for `Nc1cccc(Cl)c1N`, the figure is 76.9% (inactive); as for `COC(=O)C1CCCN1C(=O)[C@@H]1CCCN1C(=O)[C@H](Cc1c[nH]c2ccccc12)NC(=S)Nc1cc(C(F)(F)F)cc(C(F)(F)F)c1` (stereo not given in full), 55.1% (inactive); as for `COc1ccc2c(c1)cn1c3ccc(OC)cc3[nH]c(=O)c21`, 59.1% (inactive).
As for `COc1cc2c(cc1OCCCN1CCN(CCCn3c4ccccc4c4ccccc43)CC1)N=C[C@@H]1CCCN1C2=O`, the figure is -98.9% (active); as for `CCCCC(CC)OC(=O)C(Br)CC` (stereo not given), 90.1% (inactive); as for `COc1ccc(-c2cn(-c3cccc(C(=O)/C=C/c4cc(OC)c(OC)c(OC)c4)c3)c(=O)[nH]2)cc1OC`, 58.2% (inactive).
With `c1ccc(-c2cn(-c3ccccc3)c(-c3ccccc3)n2)cc1` the figure was 81.3% (inactive); with `COc1cc(C2CC(c3ccc4c(c3)OCO4)=NN2C(C)=O)cc(OC)c1OC` (stereo not given), -12.1% (active); with `COC(=O)c1cc(=O)nc(N/N=C/c2ccco2)s1`, 96.2% (inactive).
Consider `COc1ccc2[nH]c(=O)c3c4ccccc4cn3c2c1`, for which the growth is 56.5% (inactive).
With `O=S(=O)(CC(O)(c1ccccc1)c1ccccc1)CC(O)(c1ccccc1)c1ccccc1` the figure was 58.4% (inactive); with `NC(=S)N/N=C1\CCCC(C(F)(F)F)C1` (stereo not given), 87.3% (inactive); with `Cc1ccc2nc(Cl)cc(=O)n2c1`, 115% (inactive).
Regarding `O=c1[nH]c(-c2ccccc2)nc(CN2CCCCC2)c1O`, the growth was 96.3% (inactive).
For the compound `Cc1ccc(Cc2c(C=O)nc(N)[nH]c2=O)c2ccccc12`, the growth was 93% (inactive).
As for `COc1cc(/C=C/C(=O)c2cccc(-n3cc(-c4cc(OC)c(OC)c(OC)c4)[nH]c3=O)c2)cc(OC)c1OC`, the figure is 44.6% (inactive); as for `COc1ccc2c(c1)NC1=C(C(=O)OC1)C2c1cc(OC)c2c(c1)OCO2` (stereo not given), 53.6% (inactive).
With `Clc1ccccc1-c1nc2ccccc2[nH]1` the figure was 84.1% (inactive).
Regarding `CC1=C(C#N)C(=O)NC(C)C1` (stereo not given), the growth is 111% (inactive).
With `CC(C)NCCCNC1=C(Cl)C(=O)c2ccccc2C1=O` the figure was 79.4% (inactive).
As for `c1ccc(-c2nnc(-c3ccccn3)s2)nc1`, the figure is 70.4% (inactive).
With `CN(C)CCN1C(=O)c2ccc3c4c(ccc(c24)C1=O)C(=O)N(CCN=C=S)C3=O` the figure was -75.3% (active).
Consider `COc1cc(Cn2cc3c(c2)-c2oncc2CC3)cc(OC)c1OC`, for which the growth was 45.5% (inactive).
As for `CC1(c2ccc(Cl)cc2)OC(=O)CC(=O)O1`, the figure is 99% (inactive).
On to `NNc1cccc(/C=C/c2ccccc2)cc1=O`, for which the growth was 81.3% (inactive).
As for `O=C(O)Cc1cccc(=O)c(O)c1C(=O)O`, the figure is 107% (inactive); as for `COc1ccc(Nc2nc(N)nc3c2CCN(Cc2ccc(OC)cc2OC)C3=O)cc1`, 85.7% (inactive); as for `Nc1nc(=O)c2ccccc2s1`, 94.1% (inactive).
Turning to `CCc1cnc(=S)n(-c2ccccc2)c1`, the growth is 117% (inactive).
With `COC(=O)c1cccc2c1N(C)c1c(cccc1C(=O)OC)CC2` the figure was 106% (inactive).
With `COc1ccc(-c2nc3sccn3c2/C=C/C(=O)c2cc(F)cc(F)c2)cc1` the figure was 42.3% (inactive).

Source of the values: PubChem BioAssay (NCI).
